# Target: LUC7L2
# Assay: pooled miR-30 sensor sort-seq; sequence = guide strand
# Details: shRNA
# Note: reference of the scale not given here.
row,Sequence,sensor-assay potency score (higher = more potent)
1,TTGCATACTCTGTCATCACTGA,0.248
2,TAGAACATCCTGAACATAGCAA,0.289
3,TTAACTCATGAACACGTTCTGC,-0.686
4,TACTTCATCCATTACTTTCTGG,-0.257
5,TTGAGAAGGTGACTCTTGCATA,-0.354
6,TTTGCTGCTACTTCAGCACTAA,-0.0299
7,TAATCTCTTCTTGAGTTTCTGC,-0.17
8,TGTCTCTGTCACATGATGCTAA,-0.366
9,TTTGGATCGAGTTCTCCTCTTG,-0.398
10,TTGGATCGTTCTCTGCTCCTAT,0.469
11,TCTCTTGAACTCCTGTCTCTGT,-0.457

# Target: LY6K
# Assay: as above
# Details: shRNA
row,Sequence,sensor-assay potency score (higher = more potent)
1,TCTTTGAACACTGATGAGTTGA,-0.353
2,TTGAACACTGATGAGTTGATAG,-0.979
3,TCTATTGTCACCCTCGTCCGTT,-0.102
4,TTTCTCTCTCACAAACATGACA,-1.23
5,TTGGCGTCTGTCCACACCCGCG,-1.54
6,TAGCGAATTTTACAACACTTGA,-0.625
7,TAATGCAACAGGTGACAACGGT,-0.099
8,TCTCTCACAAACATGACACCAC,0.0962
9,TCTCCATCGCTGCACAACCAGC,-1.92
10,AAACATGACACCACACTCTATT,-0.883
11,AATTTTACAACACTTGAGGTAA,-0.3
12,TATTCTTTGAACACTGATGAGT,-0.623

# Target: LY96
# Assay: as above
# Details: shRNA
row,Sequence,sensor-assay potency score (higher = more potent)
1,AATTGCTTTAAATCTCTCCTTG,-0.268
2,TTGTATTCACAGTCTCTCCCTT,0.102
3,TAGGATGACAAACTCCAAGCAA,-0.085
4,TAGGTGTATGAAATACTTGCAT,-0.275
5,AATAGCTTCAACAACACATTTG,-1.65
6,TTCAACAACACATTTGTATTTT,-1.05
7,TATAATTGCTTTAAATCTCTCC,0.0244
8,TGTATGAAATACTTGCATCGGA,-0.274
9,TAATCGTCATCAGATCCTCGGC,-0.407
10,TTGTTGTATTCACAGTCTCTCC,-1.2
11,TTGCTTTAAATCTCTCCTTGGA,0.126
12,TAAATCTCTCCTTGGAATGTAG,-0.351

# Target: LYPD3
# Assay: as above
# Details: shRNA
row,Sequence,sensor-assay potency score (higher = more potent)
1,TCATCCTGGACACAGCCCCGGA,-1.53
2,TTGAGCTTGGCGTTGCAGCGAT,-0.598
3,ACTGTCTTCATCTTGTTCGGGG,0.213
